Source: PubChem BioAssay (NCATS)
Records with an inconclusive call do not appear. Active and inactive are the calls of the source. Unless noted, the call rests on the fitted dose curve; in most records, active means well fitted cell-killing curve with a large enough effect; inconclusive means small, poorly fitted or top-dose-only effect; inactive means flat fitted curve, though single readings scatter.

Columns and labels:
[1] = Cell Viability - LYMP2-023 (AID 975);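 further: cellular ATP measured by luciferase luminescence as viability proxy; series mostly up to about 92 µM; nearly all actives have a fitted effect of over 55% in size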
Summary of the method: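 Steps: seed 2500 human lymphoblastoid cells per well, incubate 5 hr at 37 C, add compound for 24 hr at 37 C, add CellTiter-Glo, hold 30 min at room temperature, read luminescence. AC50 derived by Hill modelling.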

[2] = Cell Viability - LYMP2-025 (AID 976); further: series mostly up to about 92 µM
Summary of the method: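 Acute cytotoxicity is scored as a concentration-dependent fall in intracellular ATP, measured by luciferase luminescence, in human lymphoblastoid LYMP2-025 cells exposed to compound for 24 hours at 37 C. AC50 values come from standard Hill fits.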

[3] = Cell Viability - LYMP2-002 (AID 977);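 further: series mostly up to about 92 µM; compound exposure lasted 24 h at 37 °C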
Summary of the method: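 Human lymphoblastoid cells, 2500/well, complete medium; 5 h 37 C settle; compound 24 h 37 C; CellTiter-Glo, 30 min RT; luminescence. Decrease in ATP = cytotoxicity; AC50 via Hill equation.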

[4] = Cell Viability - LYMP2-006 (AID 978); further: series mostly up to about 92 µM; nearly all actives have a fitted effect of over 60% in size
Summary of the method: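 Cells are seeded at 2500 per well and rested 5 hr at 37 C. Compounds are added across a concentration series for 24 hr at 37 C, after which ATP is quantified by luciferase luminescence.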

[5] = Cell Viability - LYMP2-007 (AID 979);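 further: cells exposed to compound for 24 h before reading; nearly all actives have a fitted effect of over 60% in size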
Summary of the method: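 Cells are seeded at 2500 per well and rested 5 hr. Compounds are then added over a concentration series for 24 hr at 37 C. CellTiter-Glo is added for 30 min at room temperature before luminescence reading.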

[6] = Cell Viability - LYMP2-008 (AID 980); further: nearly all actives have a fitted effect of over 60% in size
Summary of the method: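 Cells seeded at 2500/well and rested 5 hr at 37 C; compounds added over a concentration range and incubated 24 hr at 37 C; CellTiter-Glo added, 30 min at room temperature; luminescence read and AC50 fitted with Hill model.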

[7] = Cell Viability - LYMP2-010 (AID 981); further: nearly all actives have a fitted effect of over 55% in size
Summary of the method: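 Steps: seed 2500 LYMP2-010 cells per well; incubate 5 hr at 37 C; add compound; incubate 24 hr at 37 C; add CellTiter-Glo, wait 30 min at room temperature; read luminescence. Concentration-response fitted to Hill equation for AC50.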

[8] = Cell Viability - LYMP2-012 (AID 982);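 further: cellular ATP by luciferase luminescence where a drop means cytotoxicity; cells exposed to compound for one day before reading; nearly all actives have a fitted effect of over 55% in size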
[9] = Cell Viability - LYMP2-014 (AID 983); further: series mostly up to about 92 µM; nearly all actives have a fitted effect of over 50% in size
Summary of the method: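 Cells are plated at 2500/well and left 5 hr at 37 C. Compounds are added across a concentration range and incubated 24 hr at 37 C in complete medium. CellTiter-Glo is added, and luminescence is read after 30 min at room temperature.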

[10] = Cell Viability - LYMP2-016 (AID 984); further: nearly all actives have a fitted effect of over 55% in size
Summary of the method: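 Cells were seeded at 2500 per well and rested 5 hr before a 24 hr compound exposure at 37 C. Viability was then gauged as cellular ATP by luciferase luminescence, with AC50 values fitted to the Hill equation.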

[11] = Cell Viability - LYMP2-018 (AID 985); further: nearly all actives have a fitted effect of over 50% in size
Summary of the method: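 Seed 2500 lymphoblastoid cells per well, incubate 5 hr at 37 C, add compound and incubate 24 hr at 37 C, add CellTiter-Glo, wait 30 min at room temperature, then read luminescence.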

[12] = Cell Viability - LYMP2-020 (AID 986)
Summary of the method: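 Seed 2500 cells per well and incubate 5 hr at 37 C. Add compounds at a concentration series and incubate 24 hr at 37 C. Add CellTiter-Glo, wait 30 min at RT, read luminescence, and fit a Hill curve for AC50.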

[13] = Cell Viability - LYMP2-022 (AID 987); further: nearly all actives have a fitted effect of over 55% in size
Summary of the method: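 Cells were seeded at 2500 per well, rested 5 hr at 37 C, and treated with titrated compounds for 24 hr at 37 C. Cellular ATP was then quantified by luciferase luminescence, and AC50 values were derived from Hill-modelled concentration-response curves.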

[14] = Cell Viability - LYMP2-024 (AID 988); further: nearly all actives have a fitted effect of over 60% in size
Summary of the method: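 qHTS cytotoxicity, human lymphoblastoid line, complete medium; 24 h cpd treatment, 37 C; CellTiter-Glo ATP luminescence readout; tetraoctylammonium bromide positive control; AC50 via Hill fit.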

[15] = Cell Viability - LYMP2-026 (AID 989); further: nearly all actives have a fitted effect of over 50% in size
Summary of the method: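 Cells are seeded at 2500 per well and held 5 hr at 37 C. Compounds are added in concentration series for 24 hr, then CellTiter-Glo reagent is applied and luminescence read.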

[16] = Cell Viability - LYMP1-002 - Assay at 24 hr (AID 993)
Summary of the method: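 Acute toxicity is measured as concentration-dependent loss of cellular ATP in a human lymphoblastoid line (Coriell LYMP1-002) after 24 h treatment in complete medium. ATP is quantified by luciferase luminescence and AC50 derived by Hill modelling.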

[17] = Cell Viability - LYMP1-002 - Assay at 40 hr (AID 994); further: nearly all actives have a fitted effect of over 60% in size
Summary of the method: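 Cells are plated at 2500 per well and rested 5 hr at 37 C. Compounds are added and incubated 40 hr at 37 C. CellTiter-Glo reagent is added for 30 min at room temperature before luminescence is read.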

[18] = qHTS assay for small molecule antagonists of peroxisome proliferator-activated receptor delta signaling (AID 588535; active means well fitted inhibition curve with a large enough effect in the signal ratio, with a control signal flat, not every such curve was filed as active; the % refers to the signal ratio;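 on max response: cells co-treated with a PPAR-delta agonist as stimulator during compound exposure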); conditions: HEK293T PPARd-UAS-bla, beta-lactamase FRET ratio, 18 h; 460 nm channel
Summary of the method: (§1)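 Fluorescence from CCF4-loaded GeneBLAzer PPAR-delta-UAS-bla HEK293T cells (2 hrs RT loading) quantified reporter inhibition after an 18 hr, 37 C compound exposure across a titration.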

[19] = target: Peroxisome proliferator-activated receptor delta (Homo sapiens) (UniProt Q03181); experiment: as above
Chain of Peroxisome proliferator-activated receptor delta (Homo sapiens) (Q03181 whole entry, looked up): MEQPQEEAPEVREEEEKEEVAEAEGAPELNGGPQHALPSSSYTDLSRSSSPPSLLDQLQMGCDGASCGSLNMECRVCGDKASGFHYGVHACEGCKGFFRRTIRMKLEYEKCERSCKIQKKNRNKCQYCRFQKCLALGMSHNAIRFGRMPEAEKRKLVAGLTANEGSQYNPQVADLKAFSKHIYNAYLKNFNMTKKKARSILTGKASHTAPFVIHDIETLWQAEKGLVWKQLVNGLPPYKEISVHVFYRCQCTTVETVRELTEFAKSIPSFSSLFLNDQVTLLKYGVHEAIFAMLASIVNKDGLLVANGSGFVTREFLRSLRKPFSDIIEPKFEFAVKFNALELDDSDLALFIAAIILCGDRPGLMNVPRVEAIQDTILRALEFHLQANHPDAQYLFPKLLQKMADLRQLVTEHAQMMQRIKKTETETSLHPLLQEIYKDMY
Summary of the method: as §1

[20] = target: Vitamin D3 receptor (Homo sapiens) (UniProt P11473); experiment: qHTS assay for small molecule antagonists of vitamin D receptor signaling (AID 588541; calls by dose curve;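 further: receptor activated by calcitriol during compound treatment; series mostly up to about 77 µM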)
Chain of Vitamin D3 receptor (Homo sapiens) (P11473 whole entry, looked up): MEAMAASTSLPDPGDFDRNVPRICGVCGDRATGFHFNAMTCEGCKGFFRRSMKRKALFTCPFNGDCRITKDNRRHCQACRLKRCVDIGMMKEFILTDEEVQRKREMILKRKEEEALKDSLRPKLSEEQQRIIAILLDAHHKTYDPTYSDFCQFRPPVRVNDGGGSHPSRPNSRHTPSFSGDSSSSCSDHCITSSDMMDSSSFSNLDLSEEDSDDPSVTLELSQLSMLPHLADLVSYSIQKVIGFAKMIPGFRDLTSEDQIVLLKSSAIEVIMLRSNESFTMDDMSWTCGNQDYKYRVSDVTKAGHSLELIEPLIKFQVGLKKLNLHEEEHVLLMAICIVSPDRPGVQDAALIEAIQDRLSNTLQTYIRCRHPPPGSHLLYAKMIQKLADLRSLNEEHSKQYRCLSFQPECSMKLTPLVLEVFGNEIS
Summary of the method: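 VDR-UAS-bla HEK293T cells in 2% charcoal-stripped FBS were stimulated with 1-alpha,25-dihydroxyvitamin D3 (3 nM final) plus compound for 16 h at 37 C. The beta-lactamase CCF4 readout was normalized to 50 nM agonist and DMSO, and Hill fits gave IC50.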

[21] = target: Vitamin D3 receptor (Homo sapiens) (UniProt P11473); experiment: qHTS assay for small molecule agonists of vitamin D receptor signaling (AID 588543; calls by dose curve)
Summary of the method: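 Reporter cells (HEK293T, VDR-UAS-bla) were seeded in medium with 2% charcoal-stripped serum and incubated 5 h, then compounds in concentration series were added for 16 h at 37 °C. Stimulation was scaled between DMSO basal and 50 nM 1α,25-dihydroxyvitamin D3.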

Measured: max response

CO[C@H]1/C=C/O[C@@]2(C)Oc3c(C)c(O)c4c(O)c(c(/C=N/N5CCN(C)CC5)c(O)c4c3C2=O)NC(=O)/C(C)=C\C=C\[C@H](C)[C@H](O)[C@@H](C)[C@@H](O)[C@@H](C)[C@H](OC(C)=O)[C@@H]1C
91.2%: [18]
inactive: all other assays above
